Inconclusive results are not listed. Active and inactive are the calls of the source. Calls follow the shape of the dose curve; as a rule, active = well fitted activation curve with a large enough effect in the signal ratio in the repeat runs (not every such curve was filed as active); inconclusive = weak or mixed curves, or effect the other way; inactive = flat fitted curve, though single readings scatter; the % refers to the signal ratio.
% is scaled to controls: 0 for no effect and ±100 for the full control effect.

A short description of the assay: qHTS assay to identify small molecule agonists of the endoplasmic reticulum stress response signaling pathway (AID 1159516). As to conditions: ESRE-bla HeLa, ER stress beta-lactamase reporter, 5 h; series mostly up to 61 µM; activation: at the top concentration. Put shortly: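 Using a HeLa line with an ESRE-driven beta-lactamase gene, agonist activity was measured by FRET substrate fluorescence (460 and 530 nm emission) after cells were treated with compounds for 5 hr at 37 C and 5% CO2.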
Background: In qHTS, concentration-response curves come from the screen itself.
For the compound `CC(=O)Oc1ccc2c(c1)CC[C@@H]1[C@@H]2CC[C@]2(C)[C@@H](O)CC[C@@H]12`, the “activation” value was -3.63% (inactive).
With `CC(N)CN` (stereo not given) the figure was -0.387% [at 78.8 µM] (inactive); with `COc1cc2ncnc(Nc3ccc(F)c(Cl)c3)c2cc1OCCCN1CCOCC1`, -2.54% (inactive); with `Cc1cc(OI)c(C(C)C)cc1-c1cc(C(C)C)c(OI)cc1C`, 2.3% (inactive).
With `CCc1nn(CCCN2CCN(c3cccc(Cl)c3)CC2)c(=O)n1CCOc1ccccc1`, the “activation” value is -5.97% (inactive).
`CCN(Cc1cccc(S(=O)(=O)O)c1)c1ccc(C(=C2C=CC(=[N+](CC)Cc3cccc(S(=O)(=O)[O-])c3)C=C2)c2ccccc2)cc1`: the “activation” value was -0.276% (inactive).
Turning to `O=C(CCCN1CCN(c2ccc(F)cc2)CC1)NC1c2ccccc2CSc2ccccc21` (stereo not given), the “activation” value was -6.61% (inactive).
Regarding `C=CCNc1nc(NCC=C)nc(N2CCN(C(c3ccc(F)cc3)c3ccc(F)cc3)CC2)n1`, the “activation” value was 13.1% (inactive).
Then `CC(C)CCCC(=O)O`, with -1.35% (inactive); and `COCCOC`, with 0.0384% (inactive); and `CC1C2CC(CC2C2CCCC(O)C2)C1(C)C` (stereo not given), with 3.53% (inactive).
With `O=C(CS)OCCOC(=O)CS`, the “activation” value is -2.2% (inactive).
For the compound `CCCc1c(OCCCOc2ccc(OCC(=O)O)cc2)ccc(C(C)=O)c1O`, the “activation” value was -0.434% (inactive).
Then `CCCCCCCCCCCC[N+](C)(C)CC(=O)[O-]`, with -0.207% (inactive); and `Cc1occc1C(=O)Nc1ccc(C(=O)N2CCC(F)(F)/C(=C\C(=O)N3CCC(N4CCCCC4)CC3)c3ccccc32)cc1`, with 2.25% [at 28.5 µM] (inactive).
On to `O=C1OCCN1/N=C/c1ccc([N+](=O)[O-])o1`, for which the “activation” value is -1.27% (inactive).
Then `COC(OC)(C(=O)c1ccccc1)c1ccccc1`, with -0.339% (inactive); and `CO/N=C1\CN(c2nc3c(cc2F)c(=O)c(C(=O)O)cn3C2CC2)CC1CN` (stereo not given), with 9.3% (inactive).
Then `CC(C)C(OC(=O)c1ccccc1)C(C)(C)COC(=O)c1ccccc1` (stereo not given), with 2.02% (inactive); and `O=C(Nc1ccc([N+](=O)[O-])cc1)Nc1ccc([N+](=O)[O-])cc1`, with 2.14% (inactive); and `CC(C)(CCl)c1ccccc1`, with 0.379% (inactive).
Regarding `Cc1nccn1-c1ccc(Sc2cccc(C3(C(N)=O)CCOCC3)c2)cc1`, the “activation” value was 0.154% (inactive).
On to `CC[C@@H]([C@H](C)O)n1ncn(-c2ccc(N3CCN(c4ccc(OC[C@@H]5CO[C@@](Cn6cncn6)(c6ccc(F)cc6F)C5)cc4)CC3)cc2)c1=O`, for which the “activation” value is -1.34% (inactive).
Then `CO[C@@]12[C@H](COC(N)=O)C3=C(C(=O)C(C)=C(N)C3=O)N1C[C@@H]1N[C@@H]12`, with -7.35% (inactive).
As to `Cc1ccc(S)cc1`, the “activation” value was -5.75% (inactive).
In the case of `CCCOCCOCCO`, the “activation” value is -0.257% (inactive).
For `CC(C)c1nnc2ccc(-c3ocnc3-c3cc(F)ccc3F)cn12`, the “activation” value was 2.25% (inactive).
Consider `CC(C)(C)CC(C)(C)c1ccc(OCCO)cc1`, for which the “activation” value is -0.368% (inactive).
In the case of `O=C(CCCCCCC(=O)Nc1ccccc1)NO`, the “activation” value was 4.16% (inactive).
Take `O=C(c1ccc(O)cc1)c1ccc(Cl)cc1`: the “activation” value is 1.23% [at 78.8 µM] (inactive).
As for `CO[C@H]1C=CO[C@@]2(C)Oc3c(C)c(O)c4c(O)c(c5c(c4c3C2=O)=NC2(CCN(CC(C)C)CC2)N=5)NC(=O)/C(C)=C\C=C/[C@H](C)[C@H](O)[C@@H](C)[C@@H](O)[C@@H](C)[C@H](OC(C)=O)[C@@H]1C`, the “activation” value is -9.22% (inactive).
With `CC(C)(O)c1ccccc1CC[C@@H](SCC1(CC(=O)O)CC1)c1cccc(/C=C/c2ccc3ccc(Cl)cc3n2)c1`, the “activation” value is -3.16% (inactive).
As for `NC(=O)Cn1c(=O)cc(CCN2CCN(c3nccc4sccc34)CC2)c2ccc(F)cc21`, the “activation” value was 0.878% (inactive).
With `O=Cc1c(Cl)cccc1Cl` the figure was 0.731% [at 78.8 µM] (inactive); with `CC#N`, 2.43% [at 78.8 µM] (inactive); with `CCCCCCCCCCOS(=O)(=O)O`, -0.772% (inactive).
`NC(=O)N(O)[C@@H]1COc2cc(OCc3ccccc3)ccc21`: the “activation” value was 2.28% (inactive).
On to `OCC1CC=CCC1` (stereo not given), for which the “activation” value is 1.14% (inactive).
`C[Si](NC1CCCCC1)(NC1CCCCC1)NC1CCCCC1`: the “activation” value was -0.193% (inactive).
For the compound `CCCCCCOC(=O)C(C)C`, the “activation” value was 0.17% (inactive).

For the origin of these results see PubChem BioAssay (Tox21).
